Measurements reported in PubChem BioAssay (Tox21).
Results filed as inconclusive are left out. The source made the active and inactive calls. Unless noted, calls follow the shape of the dose curve; as a rule, active = well fitted curve in the direction sought with a large enough effect in the repeat runs; inconclusive = weak or mixed curves; inactive = no such curve, though single readings can be large; an effect the other way counts as inactive or inconclusive.

Assays:
[1] = qHTS assay for small molecule agonists of the p53 signaling pathway (AID 651631; calls by dose curve; also: nearly all actives have a fitted effect of over 15% in size)
Method in brief: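 Readout was fluorescence from the LiveBLAzer FRET substrate, applied for 2 h at room temperature after 16 h compound exposure at 37 °C. Cells were the p53RE-bla HCT-116 line, with beta-lactamase driven by p53 response elements.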

[2] = qHTS assay for small molecules that induce genotoxicity in human embryonic kidney cells expressing luciferase-tagged ATAD5 (AID 651632); also: nearly all actives have a fitted effect of over 15% in size
Method in brief: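 Cells were seeded at 2,000 per well, dosed with compound, and incubated 16 hr at 37C in 5% CO2. Luciferase activity was then quantified after a 30 min room-temperature incubation with Amplite.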

[3] = qHTS assay for small molecule agonists of the p53 signaling pathway - cell viability (AID 651633; calls by dose curve; also: series mostly up to about 83 µM; nearly all actives have a fitted effect of over 30% in size)
Method in brief: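 p53RE-bla cells, seeded at 4,000 per well and rested 5 h at 37 C/5% CO2, received compounds in DMSO for 16 h at 37 C. CellTiter-Glo was then added, and luminescence was read after 30 min at room temperature to gauge cytotoxicity.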

[4] = qHTS assay for small molecules that induce genotoxicity in human embryonic kidney cells expressing luciferase-tagged ATAD5 - cell viability (AID 651634; calls by dose curve; also: nearly all actives have a fitted effect of over 25% in size)
Method in brief: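 Cells (HEK293T, luciferase-tagged ATAD5) are seeded at 2,000 per well, dosed with compound or DMSO vehicle, and incubated 15.5 hr at 37C and 5% CO2. CellTiter-Fluor is added for 30 min before fluorescence is measured.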

[5] = qHTS assay for small molecule disruptors of the mitochondrial membrane potential - cell viability (AID 720634; calls by dose curve;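 also: human HepG2 liver cancer cells; series mostly up to about 83 µM; nearly all actives have a fitted effect of over 20% in size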)
Method in brief: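 Cytotoxicity was measured by ATP quantitation in HepG2 wells that had first been treated with compound for 1 hr and stained with m-MPI dye; CellTiter-Glo incubation was 30 min at room temperature.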

[6] = qHTS assay for small molecule disruptors of the mitochondrial membrane potential (AID 720635)
Method in brief: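 HepG2 cells (2,000/well) attached overnight at 37C, then took compound for 1 hr at 37C, 5% CO2. Mito-MPS dye was added for 30 min; fluorescence was read at 490/535 nm (monomers) and 540/590 nm (aggregates).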

[7] = qHTS assay to test for compound auto fluorescence at 590 nm (red) in HepG2 cells (AID 720674)
Method in brief: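 Rose Bengal sodium served as the red fluorophore standard. HepG2 monolayers (overnight attachment, MEM with 10% FBS) were exposed to test compounds for 1 hr at 37 C and read at Ex 540/Em 590 nm.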

[8] = qHTS assay to test for compound auto fluorescence at 535 nm (green) in HepG2 cells (AID 720675)
[9] = qHTS assay to test for compound auto fluorescence at 460 nm (blue) in HEK293 cells (AID 720678)
Method in brief: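 HEK293, 2,000 cells/well, 10% dialyzed FBS; attach 4-5 hr 37C; pin compound or DMSO; o/n 37C/5% CO2; fluorescence 405/460 nm; triamterene-equivalent units.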

[10] = qHTS assay to test for compound auto fluorescence at 535 nm (green) in HEK293 cells (AID 720680)
[11] = qHTS assay to test for compound auto fluorescence at 535 nm (green) in HEK293 cell free culture (AID 720682)
Method in brief: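 Compounds were pin-transferred into cell-free DMEM with 10% FBS, and green fluorescence was read at excitation 485 nm and emission 535 nm. Intensities were expressed as fluorescein-equivalent values.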

[12] = qHTS assay to test for compound auto fluorescence at 590 nm (red) in HEK293 cell free culture (AID 720683)
Method in brief: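 Tox21 10K library compounds were pinned into cell-free DMEM with 10% FBS and fluorescence was read at excitation 540 nm. Activity is expressed as Rose Bengal sodium equivalency.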

[13] = qHTS assay to test for compound auto fluorescence at 590 nm (red) in HepG2 cell free culture (AID 720684)
Method in brief: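 Ex 540 / Em 590 nm read of compound in cell-free MEM (10% FBS). Rose Bengal sodium reference.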

[14] = qHTS assay to test for compound auto fluorescence at 460 nm (blue) in HepG2 cell free culture (AID 720685)
Method in brief: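 Cell-free plates of MEM plus 10% FBS received 23 nL compound or DMSO vehicle; blue-channel (405/460 nm) intensity scored against triamterene as reference fluorophore.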

[15] = qHTS assay to test for compound auto fluorescence at 535 nm (green) in HepG2 cell free culture (AID 720686)
[16] = qHTS assay to test for compound auto fluorescence at 460 nm (blue) in HepG2 cells (AID 720687)
Method in brief: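 Cells (2,000/well in MEM with 10% FBS) attached overnight at 37 C, then were exposed to compound or DMSO for 1 hr at 37 C, 5% CO2. Fluorescence read at Ex/Em 405/460 nm, expressed as triamterene-equivalent signal.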

[17] = biological target: Glucocorticoid receptor (Homo sapiens) (UniProt P04150); assay: qHTS assay to identify small molecule agonists of the glucocorticoid receptor (GR) signaling pathway (AID 720691; active = well fitted activation curve with a large enough effect in the signal ratio in the repeat runs, not every such curve was filed as active; the % refers to the signal ratio)
Chain of Glucocorticoid receptor (Homo sapiens) (P04150 whole entry, looked up): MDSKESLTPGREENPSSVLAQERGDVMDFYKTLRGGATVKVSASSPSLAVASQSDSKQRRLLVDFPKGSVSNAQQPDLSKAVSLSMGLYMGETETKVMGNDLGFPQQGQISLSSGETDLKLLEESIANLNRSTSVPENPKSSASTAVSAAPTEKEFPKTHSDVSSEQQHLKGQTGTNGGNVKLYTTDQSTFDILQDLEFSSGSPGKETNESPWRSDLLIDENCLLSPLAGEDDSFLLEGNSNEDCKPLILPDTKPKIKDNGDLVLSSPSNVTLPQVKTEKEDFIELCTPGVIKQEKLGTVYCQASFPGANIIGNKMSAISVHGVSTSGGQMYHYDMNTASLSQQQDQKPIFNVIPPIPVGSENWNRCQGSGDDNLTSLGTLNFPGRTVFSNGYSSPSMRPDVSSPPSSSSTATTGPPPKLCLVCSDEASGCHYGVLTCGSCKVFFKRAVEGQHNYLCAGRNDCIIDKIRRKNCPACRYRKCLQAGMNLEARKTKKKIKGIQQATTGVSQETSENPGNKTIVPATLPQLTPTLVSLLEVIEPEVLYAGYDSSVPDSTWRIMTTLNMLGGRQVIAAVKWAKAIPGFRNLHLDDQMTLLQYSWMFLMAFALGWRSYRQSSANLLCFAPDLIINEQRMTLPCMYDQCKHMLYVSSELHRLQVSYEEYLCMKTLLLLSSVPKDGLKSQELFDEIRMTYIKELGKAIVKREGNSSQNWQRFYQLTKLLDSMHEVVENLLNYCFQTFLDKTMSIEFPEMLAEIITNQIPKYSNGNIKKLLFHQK
Method in brief: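 Steps: seed GR-bla HeLa cells, incubate 4 h at 37 C/5% CO2; pin-transfer DMSO-dissolved compounds; incubate 18 h at 37 C; add LiveBLAzer B/G FRET substrate; after 2 h at room temperature, measure fluorescence.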

[18] = qHTS assay to test for compound auto fluorescence at 590 nm (red) in HEK293 cells (AID 720679)
Method in brief: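 Intensity at 540nm excitation and 590nm emission is reported as Rose Bengal sodium-equivalent autofluorescence. Measurements followed overnight exposure (37C, 5% CO2) of HEK293 cells, 2,000 per well, to 23 nL compound.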

[19] = qHTS assay to test for compound auto fluorescence at 460 nm (blue) in HEK293 cell free culture (AID 720681)
Method in brief: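 Test compounds were pinned into cell-free culture medium (DMEM with 10% FBS) and fluorescence was read directly at Ex/Em 405/460 nm. Signals were expressed as fluorescence equivalents of triamterene, with DMSO vehicle as control.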

[20] = biological target: Glucocorticoid receptor (Homo sapiens) (UniProt P04150); assay: qHTS assay to identify small molecule antagonists of the glucocorticoid receptor (GR) signaling pathway (AID 720692; active = well fitted inhibition curve with a large enough effect in the signal ratio in the repeat runs, not every such curve was filed as active; the % refers to the signal ratio)
Method in brief: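 Antagonism was scored as loss of dexamethasone-driven (5 nM final) reporter signal in HeLa cells bearing a glucocorticoid response element–beta-lactamase construct, after 18 h compound exposure at 37 C and 2 h FRET substrate loading.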

Measured: Potency

CCOC(CN1CCN(CC(C)C(=O)c2ccccc2)CC1)c1ccccc1 (centres undefined)
not listed: [18] | [19] | [20]
inactive: all other assays above

OC[C@@H](O)C(O)[C@@H](O)CO (some centres undefined)
not listed: [6]
inactive: all other assays above

CCC(=O)CC
not listed: [6] | [20]
inactive: all other assays above

CCCCCCCCCOC(=O)CCCCC(=O)OCCCCCCC
not listed: [6]
inactive: all other assays above

c1ccc2cnccc2c1
not listed: [7]
inactive: all other assays above

NCCOCCN
not listed: [6] | [17] | [19] | [20]
inactive: all other assays above

CC(Oc1cc(Cl)ccc1Cl)C(=O)O (centres undefined)
not listed: [6] | [20]
inactive: all other assays above

CC(C)CCOC(=O)c1ccccc1
not listed: [17] | [18] | [20]
inactive: all other assays above

Cc1c(N)cccc1Cl
not listed: [19]
inactive: all other assays above

C[C@@H](O)C(=O)O
not listed: [6] | [17] | [20]
inactive: all other assays above

C=CC(=O)CCCCC
not listed: [6] | [17] | [20]
inactive: all other assays above

CC(=O)O[C@H]1C[C@@H]2CC[C@@]1(C)C2(C)C
not listed: [18] | [20]
inactive: all other assays above

CCCCCCCCCOC(=O)c1ccccc1C(=O)OCCCCCCCCC
not listed: [18] | [20]
inactive: all other assays above

CCC[C@@H]1C[C@@H](C(=O)N[C@@H]([C@H]2O[C@H](SC)[C@H](O)[C@@H](O)[C@H]2O)[C@@H](C)O)N(C)C1
not listed: [6]
inactive: all other assays above

CC(C)COC(=O)c1ccccc1
not listed: [7] | [20]
inactive: all other assays above
